Reference: PubChem BioAssay AID1159580 (chemical genetic matrix, 2015)
“And” between values parts separate entries of the source, which are not always exact repeats. Identical values can stand only once. Screen size: about 5,500 compounds; about 2,000 (36%) were called active. Not shown: some 18% with an inconclusive outcome. No stated cut-off is given here; in the data, active means normalized growth mostly below about 0.91 (no sharp cut-off); inconclusive means no clear call, values can overlap the other calls; inactive means mostly above about 0.92. This is one part of the list.

Test: chemical genetic growth profiling, strain panel (AID 1159580);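 further: tested at 20 µM; growth read once vehicle control cultures reached saturation at 30 °C; 1 = growth at the plate median or of vehicle wells; lower values mean less growth of the strain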
Conditions: S. cerevisiae deletion strains, growth OD

Measured: normalized growth

Cc1cc(O)c2c(c1O)C(=O)c1c(O)cc(C)c(O)c1C2=O
inactive: locus YAL013W, strain DEP1, active compounds read low 0.982 | locus YAL021C, strain ccr4, active compounds read low 0.948 | locus YAL026C, strain drs2, active compounds read low 0.969 | locus YAL030W, strain snc1, active compounds read low 0.951 | locus YBL061C, strain skt5, active compounds read low 0.968 | locus YBR009C, strain hhf1, active compounds read low 0.97 | locus YBR021W, strain FUR4, active compounds read low 1.12 | locus YBR023C, strain chs3, active compounds read low 0.983 | locus YBR171W, strain sec66, active compounds read low 0.948 | locus YBR229C, strain ROT2, active compounds read low 0.969 | locus YBR231C, strain swc5, active compounds read low 0.974 | locus YBR279W, strain paf1, active compounds read low 0.989 | locus YCL011C, strain gbp2, active compounds read low 0.939 | locus YCL016C, strain dcc1, active compounds read low 0.978 | locus YCL029C, strain bik1, active compounds read low 0.988 | locus YCL061C, strain MRC1, active compounds read low 0.978 | locus YCL069W, strain vba3, active compounds read low 0.966 | locus YCR088W, strain abp1, active compounds read low 0.98 | locus YDL005C, strain med2, active compounds read low 0.971 | locus YDL035C, strain GPR1, active compounds read low 0.975 | locus YDL040C, strain nat1, active compounds read low 0.991 | locus YDL074C, strain BRE1, active compounds read low 1 | locus YDL101C, strain DUN1, active compounds read low 0.947 | locus YDL134C, strain PPH21, active compounds read low 0.967 | locus YDL185W, strain tfp1, active compounds read low 0.979 | locus YDL192W, strain arf1, active compounds read low 0.987 | locus YDR001C, strain nth1, active compounds read low 0.952 | locus YDR069C, strain doa4, active compounds read low 0.942 | locus YDR101C, strain arx1, active compounds read low 0.993 | locus YDR137W, strain rgp1, active compounds read low 0.877 | locus YDR150W, strain NUM1, active compounds read low 0.989 | locus YDR159W, strain sac3, active compounds read low 0.973 | locus YDR162C, strain NBP2, active compounds read low 0.921 | locus YDR195W, strain ref2 1.04 | locus YDR297W, strain sur2, active compounds read low 0.973 | locus YDR318W, strain mcm21, active compounds read low 0.985 | locus YDR334W, strain swr1, active compounds read low 0.921 | locus YDR335W, strain msn5, active compounds read low 0.961 | locus YDR388W, active compounds read low 0.986 | locus YDR392W, strain spt3, active compounds read low 0.858 | locus YDR502C, strain sam2, active compounds read low 1 | locus YEL003W, strain gim4, active compounds read low 0.956 | locus YEL037C, strain rad23, active compounds read low 0.972 | locus YEL061C, strain CIN8 (second series), active compounds read low 0.97 | locus YEL061C, strain CIN8, active compounds read low 0.97 | locus YER015W, strain faa2, active compounds read low 0.95 | locus YER016W, strain bim1, active compounds read low 0.979 | locus YER110C, active compounds read low 0.992 | locus YER111C, strain swi4, active compounds read low 0.963 | locus YER155C, strain BEM2 (second series), active compounds read low 0.946 | locus YER155C, strain BEM2, active compounds read low 0.996 | locus YER167W, strain BCK2, active compounds read low 1.01 | locus YFR010W, strain ubp6, active compounds read low 0.942 | locus YGL078C, strain dbp3, active compounds read low 0.993 | locus YGL086W, strain mad1, active compounds read low 0.981 | locus YGL167C, strain pmr1, active compounds read low 0.977 | locus YGL173C, strain kem1, active compounds read low 0.946 | locus YGL227W, strain vid30, active compounds read low 0.983 | locus YGL240W, strain doc1, active compounds read low 0.962 | locus YGL248W, strain PDE1, active compounds read low 0.945 | locus YGL253W, strain hxk2, active compounds read low 0.985 | locus YGR078C, strain PAC10, active compounds read low 0.983 | locus YGR135W, strain pre9, active compounds read low 0.988 | locus YGR229C, strain SMI1, active compounds read low 0.992 | locus YGR252W, strain gcn5, active compounds read low 1.16 | locus YHR013C, strain ard1, active compounds read low 0.957 | locus YHR027C, strain rpn1, active compounds read low 0.951 | locus YHR030C, strain SLT2, active compounds read low 0.964 and 0.996 | locus YHR079C, strain IRE1 (second series), active compounds read low 0.985 | locus YHR079C, strain IRE1, active compounds read low 1 | locus YHR094C, strain hxt1, active compounds read low 0.995 | locus YHR129C, strain ARP1, active compounds read low 0.963 | locus YHR142W, strain chs7, active compounds read low 0.964 | locus YHR200W, strain rpn10, active compounds read low 0.994 | locus YIL066C, strain RNR3, active compounds read low 0.939 | locus YIL073C, strain SPO22, active compounds read low 1.3 | locus YIL125W, strain kgd1, active compounds read low 1 | locus YIR030C, strain dcg1, active compounds read low 0.997 | locus YJL092W, strain hpr5, active compounds read low 0.965 | locus YJL095W, strain BCK1 (second series), active compounds read low 0.974 | locus YJL095W, strain BCK1, active compounds read low 0.893 and 0.997 | locus YJL115W, strain asf1, active compounds read low 0.938 | locus YJL129C, strain trk1, active compounds read low 0.891 | locus YJL134W, strain LCB3, active compounds read low 0.977 | locus YJL154C, strain vps35, active compounds read low 0.971 | locus YJL164C, strain tpk1, active compounds read low 0.971 | locus YJL166W, strain qcr8, active compounds read low 0.978 | locus YJL168C, strain set2, active compounds read low 0.969 | locus YJL187C, strain SWE1 (second series), active compounds read low 0.903 | locus YJL187C, strain SWE1, active compounds read low 0.968 | locus YJR043C, strain POL32, active compounds read low 1.02 | locus YJR066W, strain TOR1, active compounds read low 0.926
